Data on 40 molecules can be found in PubChem BioAssay (NCI).

Where “and” joins values, the source holds several entries; their conditions need not be identical. Equal values may be shown once. This is part of a sample that, as a whole, favours compounds with a hit. Of some 83,000 tested, about 20% had one in any assay.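 Percent growth is the endpoint: 0 to 100 indicates growth inhibition (40 means 60% inhibition), 0 means no net growth, and negative values indicate cell death.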 Values without a mark were called inactive. Calls of active or inactive are those of the source. Rule for the calls: active = growth percent below 10; inactive = the rest.

The experiment deals with MDA-MB-468 breast. Put plainly: NCI-60 one-dose screen, 48 h (100 = growth as untreated, 0 = no growth, -100 = all killed). The following applies: 10 µM unless noted.
With `O=C(N/N=C/c1ccc[nH]1)c1[nH]c2ccc(Br)cc2c1-c1ccccc1`, the growth is -0.633% (active).
With `Oc1cccc(-c2nc(-c3n[nH]c(=S)n3-c3ccccc3)cc3c2[nH]c2ccccc23)c1` the figure was 9.85% (active).
As for `C#C[C@H](O)/C=C/CCCCCCC#C[C@H](O)CC[C@@H](O)C#CCCCCCC/C=C/[C@@H](O)C#C`, the growth is 97.6%.
On to `Cc1nc(C)c(-c2nn3c(-c4cccc(F)c4)nnc3s2)s1`, for which the growth was 89.5%.
Next, `O=c1oc2cc(OS(=O)(=O)c3ccc(F)cc3)ccc2c2c1CCCCC2`: 31.3%; `CCCC1(CN2c3ccccc3Sc3ccc(Cl)cc32)CCN(CC)C1` (stereo not given): -64.2% (active).
With `COc1cnc2c(c1)C(=O)c1c-2n(CCCN2CCN(CCO)CC2)c(=O)c2cc([N+](=O)[O-])ccc12` the figure was 76.6%; with `C[C@@H]1N=C(c2ccc3ccccc3n2)Nc2nc3ccccn3c2C1=O`, 107%; with `Cc1c2c(nn1C(=O)c1nn(-c3ccc(Cl)cc3)cc1O)-c1ccccc1CC2`, 13.9%.
Regarding `O=C(C1CCCCC1)[C@@H]1[C@]2(C(=O)NC3CCCCC32)[C@@H]2CCCN2[C@@]12C(=O)NC1CCC(Cl)CC12` (stereo not given in full), the growth was -67% [100 µM] (active).
Consider `O=S(=O)(Nc1ccc(Br)c(Cl)c1)c1ccc(-c2cnc(C3CC3)o2)cc1`, for which the growth was -23.9% (active).
As to `COc1cccc(C2C3=C(COC3=O)N(CCO)c3cc4c(cc32)CCC4)c1` (stereo not given), the growth was -51.6% (active).
For `CN(C)c1ccc(/C=C/C(=O)c2ccccc2)cc1`, the growth was 90.3%.
For `CCCn1cc(/C=N\N=C2\C(=O)Nc3ccc(C)cc32)c2ccccc21`, the growth is 25.2%.
Next, `COc1ccc(/C=C2\N=C3Sc4cc(Cl)ccc4C(=O)N3C2=O)cc1`: 113%.
Turning to `O=C(/C=C/c1cn(-c2ccccc2)nc1-c1cccc(Nc2ccnc3cc(Cl)ccc23)c1)c1ccc2c(c1)OCO2`, the growth is 68.2%.
With `CCN(CC)CCN1C(=O)c2c(c(C)c3c(oc4ccc(O)cc43)c2C)C1=O`, the growth was 47.5%.
For the molecule `CC/C(Cc1ccccc1)=C(\c1ccc(OCCN2CCCC2)cc1)c1ccc(OC(C)=O)cc1`, the growth was 62.8%.
For the molecule `COc1cc(C(=O)N2CCN(c3ccccc3)CC2)c2ccccc2n1`, the growth was 5.08% (active).
In the case of `COc1cnc2c(c1)C(=O)c1c-2n(CCCn2ccnc2)c(=O)c2cc(OC)c(OC)cc12`, the growth was -25.7% (active).
Next, `O=S(=O)(c1ccccc1)n1cc2c(c1-c1ccccc1)CCc1sc(Nc3ccccc3)nc1-2`: 73.3%; `CCOC(=O)c1cnc2ccccc2c1Cl`: 97.4%.
Consider `CCOC(=O)NC(/C=C/c1ccccc1)NC(=O)OCC`, for which the growth was 99.7%.
With `COc1ccc(-c2nn(-c3ccc(NC(=O)c4cc(C(F)(F)F)cc(C(F)(F)F)c4)cc3)cc2-c2ccncc2)cc1Cl`, the growth was 77.1%.
In the case of `O=C(c1ccc(Cl)cc1)C1[C@H](c2ccc(Cl)cc2)[C@@H](c2ccccc2)NC12C(=O)Nc1ccccc12` (stereo not given in full), the growth is 50.7%.
For the molecule `Cn1cc(-c2nonc2-c2c[nH]c3ccc(Br)cc23)c2cc(Br)ccc21`, the growth was 21%.
As to `COc1cccc(C(=O)Nc2cccc(C#Cc3cccc4[nH]nc(N)c34)c2)c1`, the growth was 24.5%.
For `CSc1nnc(-c2cc3c([nH]c4ccccc43)c(-c3cccc(O)c3)n2)n1-c1ccc(C)cc1`, the growth was 20.4%.
In the case of `Nc1nc(SN=Nc2ccc(S(N)(=O)=O)cc2)c2[nH]cnc2n1`, the growth is -9.35% (active).
Take `CCN1CCN(CCNc2nccc(-c3c(-c4cccc(O)c4)nc4sccn34)n2)S1(=O)=O`: the growth was 86.7% and 81.1%.
Turning to `Fc1ccc2[nH]cc(-c3nc(-c4c[nH]c5ncccc45)cs3)c2c1`, the growth was 34.9%.
Consider `Cc1n[nH]c(C)c1N=Nc1cccc2c1C(=O)c1ccccc1C2=O`, for which the growth was 96.2%.
Regarding `O=C(Nc1ccc(OS(=O)(=O)c2ccc(F)cc2)cc1)c1ccc(Cl)cc1`, the growth was 98%.
As to `COc1cc(-c2nc(SCCC(C)C)nc(Nc3ccccc3Cl)c2C#N)cc(OC)c1OC`, the growth was 108%.
In the case of `CO[C@H]1/C=C/O[C@@]2(C)Oc3c(C)c(O)c4c(O)c(c5c(nc6cc(C)ccn65)c4c3C2=O)NC(=O)/C(C)=C\C=C\[C@H](C)[C@H](O)[C@@H](C)C(O)[C@@H](C)[C@H](OC(C)=O)[C@@H]1C` (stereo not given in full), the growth was 105%.
`COc1cc(/C=C/C(=O)N2CCN(C(=O)c3cc(OC)c(OC)c(OC)c3)CC2)ccc1OCCCN1C(=O)c2cccc3cccc(c23)C1=O`: the growth was 102%.
Regarding `N#Cc1ccc(-n2cnc(NC(=O)[C@H]3CCN(C#N)C3)c2)cc1`, the growth is -38.1% (active).
Consider `CCN(CC)c1cn(-c2ccc(S(N)(=O)=O)cc2)nn1`, for which the growth is 91.9%.
In the case of `COc1ccc(NC2=C(Cl)C(=O)C(C)=C(C)C2=O)cc1`, the growth is -38.4% (active).
Next, `Cc1ccc(Oc2nc3ccccc3cc2-c2nnc(Cn3c(COc4ccccc4)nc4ccccc43)o2)cc1`: 92.1%.
